Among all 58,000 compounds or so, about 3,400 (5.9%) were called active.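 The calls were made as follows: active = luminescence count or its row- and column-corrected plate score outside the 99.7% band of the plate's sample wells, on either side; inactive = the rest.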 This excerpt belongs to a sample that is enriched for actives.

This experiment deals with D(1A) dopamine receptor (Homo sapiens) (UniProt P21728). Kind of experiment: D1 CRE-luciferase signal change, two-sided – cell-based, HEK293 D1, dopamine EC30, D1 allosteric modulator project, primary screen (AID 641). The conditions noted are these: dopamine EC30 potentiation, at 10 µM, actives deviate in either direction.
D(1A) dopamine receptor (Homo sapiens), sequence (P21728 whole entry, looked up): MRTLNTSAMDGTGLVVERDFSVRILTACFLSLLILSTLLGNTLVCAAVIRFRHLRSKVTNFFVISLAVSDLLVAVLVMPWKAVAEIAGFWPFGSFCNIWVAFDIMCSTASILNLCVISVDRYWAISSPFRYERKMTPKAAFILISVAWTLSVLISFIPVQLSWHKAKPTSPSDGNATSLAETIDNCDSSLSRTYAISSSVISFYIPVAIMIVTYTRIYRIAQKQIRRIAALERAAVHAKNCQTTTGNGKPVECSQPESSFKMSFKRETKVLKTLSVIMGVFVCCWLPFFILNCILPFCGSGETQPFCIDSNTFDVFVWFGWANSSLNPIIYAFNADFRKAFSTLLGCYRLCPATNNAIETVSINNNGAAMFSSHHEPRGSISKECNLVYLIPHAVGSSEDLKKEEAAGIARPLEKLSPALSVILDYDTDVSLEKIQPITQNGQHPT
Regarding `COc1ccc(C(=O)NCCc2ccc(S(N)(=O)=O)cc2)cc1OC`, the B-score was -0.0032 (inactive). Regarding `COc1ccc(CCNC(=O)CSc2nc(C)nc3c2oc2ccccc23)cc1OC`, the B-score is 1.41 (inactive).

As for `Cc1cc(N2CCN(Cc3ccc4c(c3)OCO4)CC2)n2ncnc2n1`, the B-score is 0.443 (inactive).

In the case of `COc1ccc(S(=O)(=O)N2CCN(c3ncnc4c(-c5ccccc5)nsc34)CC2)cc1`, the B-score was -0.0486 (inactive). In the case of `COC(=O)c1c(NC(=O)CSc2nc3c(c(=O)n(C)c(=O)n3C)n2C(C)C)sc(C)c1C`, the B-score is 3.35 (inactive). Regarding `Cc1ccc2c(c1)N(CC(=O)N1CCCc3ccccc31)C(=O)C(C)O2` (stereo not given), the B-score was 1.2 (inactive). In the case of `CCC(=NC1CC(C)(C)NC(C)(C)C1)C1=C(O)CC(C)(C)CC1=O`, the B-score was -0.239 (inactive). As for `Brc1cccc(-c2nnc3n2CCC3)c1`, the B-score is 0.138 (inactive).

In the case of `CCCCn1c(CN2CCN(CCO)CC2)nc2ccccc21`, the B-score was 1.03 (inactive). For `O=c1c2ccccc2oc2nc3n(c(=O)c12)CCCS3`, the B-score was 0.013 (inactive). For the compound `Cn1c(=O)c2c(nc(CN3CCOCC3)n2Cc2ccccc2)n(C)c1=O`, the B-score is -0.887 (inactive). Regarding `COC(=O)c1ccccc1NC(=O)C1CCN(S(=O)(=O)c2cc(OC)ccc2OC)CC1`, the B-score was 16.9 (active).

For the compound `CCc1nc2ccccc2n(CCOCCOCCn2c(=O)c(CC)nc3ccccc32)c1=O`, the B-score was 2.08 (inactive).

Consider `CCc1nc(Nc2ccc3nccnc3c2)c2oc3ccccc3c2n1`, for which the B-score was -1.78 (inactive).

Turning to `CCN1CCN(Cc2c(O)ccc3c(=O)c(-c4ccc(OC)c(OC)c4)c(C(F)(F)F)oc23)CC1`, the B-score was -0.698 (inactive). Consider `Cc1cc(C)c2c(n1)nn1c(N3CCOCC3)cc(C)nc21`, for which the B-score was 1.9 (inactive).

For `Cc1ccc(C(c2sc3nc(C)nn3c2O)N2CCN(c3ccccc3)CC2)cc1` (stereo not given), the B-score was -3.44 (active). To `CC1=C2C(=O)OC(c3ccoc3)C2(C)CCC1` (stereo not given) belongs -0.874 (inactive); to `Cc1cccc(-n2ncc3c(N4CCc5ccccc54)ncnc32)c1`, -0.748 (inactive); to `CN(CC(=O)NC1CCCCC1)S(=O)(=O)c1cccc2cccnc12`, -1.04 (inactive). Take `COc1ccc(CCNC(=O)CCCCn2c(=O)[nH]c3ccccc3c2=O)cc1OC`: the B-score is 0.358 (inactive). To `Cc1ccc(S(=O)(=O)C2(S(=O)(=O)c3ccc(C)cc3)CCCC2)cc1` belongs 0.0184 (inactive); to `Cc1nc2cc(-c3ccc(F)cc3)nn2c(N2CCOCC2)c1C`, 3.86 (inactive); to `COC(=O)Nc1ncc(CN2C(=O)c3ccccc3C2=O)s1`, 3.19 (active). The figure for `COc1ccc(CCNC(=O)C2CCCN(Cc3nc(-c4cccc(Cl)c4)oc3C)C2)cc1OC` (stereo not given) is 0.204 (inactive). For the compound `COc1ccc(-c2cc(C(F)(F)F)nc(SCCC(=O)NCc3ccco3)n2)cc1`, the B-score was 0.0331 (inactive). Turning to `CCOc1ccc(Cn2c(SCCCCC#N)nc3c2c(=O)n(C)c(=O)n3C)cc1OCC`, the B-score was 10.1 (active).

For the compound `COC(=O)c1ccc(NC(=O)c2ccco2)cc1`, the B-score was -1.96 (inactive). For the compound `O=C(C1CCC1)N1CCc2cc(S(=O)(=O)NCc3cccnc3)ccc21`, the B-score was 4.59 (active).

Consider `CN(CCC#N)c1ncnc2scc(-c3ccccc3)c12`, for which the B-score was 1.98 (inactive). With `COCCn1c(-c2ccc(OC)c(OC)c2)nc2ccccc21`, the B-score is 1.2 (inactive). On to `Cc1cc(=O)cc(C)[nH]1`, for which the B-score is -0.271 (inactive). On to `CCOc1ccc(-c2nnn(CC(=O)N3CCN(c4ccc(OC)cc4)CC3)n2)cc1OCC`, for which the B-score is 3.84 (active). The figure for `Cc1cc(=O)oc(C)c1C(=O)Nc1cnc2ccccc2c1` is -0.206 (inactive); for `O=C(Cn1[nH]c(=O)c2ccccc2c1=O)Nc1cccc(-c2nnc3n2CCCCC3)c1` it is 0.394 (inactive); for `CCn1nc(NC(=O)c2ccco2)c2cc3ccc(C)cc3nc21` it is 0.36 (inactive). In the case of `COc1ccc(S(=O)(=O)N2CCC(C(=O)N3CCOCC3)CC2)cc1OC`, the B-score was 1.55 (inactive).

For `Cc1ccc(-c2csc3nnc(SCC(=O)NCc4ccco4)n23)cc1`, the B-score is 1.29 (inactive). With `N#Cc1ccc(COC(=O)Cn2nnc(-c3ccccc3)n2)cc1`, the B-score is 0.71 (inactive).

Regarding `Cc1ccc(-n2ncc3c(N4CCN(c5ccc(F)cc5)CC4)ncnc32)c(C)c1`, the B-score is -2.95 (active).

`COc1ccc(C2CC(=O)C=C(NCC3CCCO3)C2)cc1` (stereo not given): the B-score is 0.013 (inactive). On to `CCOC(=O)c1sc(NC(=O)CSc2ncccn2)c(C#N)c1C`, for which the B-score was 1.81 (inactive). `O=C(Nc1ccc2c(c1)OCCO2)c1ccncc1`: the B-score was -1.34 (inactive). Take `CCOc1cc(N2CCOCC2)c(OCC)cc1NC(=O)COc1cccc2cccnc12`: the B-score was -6.32 (active). To `Cc1onc(-c2ccccc2)c1C(=O)N1CCOCC1` belongs -1.43 (inactive); to `COc1ccc(OC)c2c1sc(=NC(=O)CN1C(=O)CCC1=O)n2C`, 2.86 (inactive); to `O=C(CSc1ncccn1)NCCc1ccccc1`, 0.879 (inactive).

For the compound `Cc1nnc(NC(=O)CSc2nccn2-c2cccc(C)c2C)s1`, the B-score was -0.587 (inactive). As to `Cc1occc1C(=O)N1CCCc2ccccc21`, the B-score is 0.259 (inactive).

As for `Cn1c(-c2ccc(C(=O)c3ccccc3)s2)nc2ccccc21`, the B-score was -0.58 (inactive).

`CCSc1ncnc2c(C#N)c3n(c12)CCCCC3`: the B-score is 13.8 (active). For the compound `CCOC(=O)NC(C(F)(F)F)(C(F)(F)F)P(=O)(c1ccccc1)c1ccccc1`, the B-score was -0.00139 (inactive). Turning to `C=CCc1cccc2cc(C(=O)N3CCN(C(=O)OCC)CC3)c(=O)oc12`, the B-score is -0.147 (inactive). For `CCCC(=O)N(CCc1ccccc1)Cc1nc2ccccc2c(=O)[nH]1`, the B-score was 0.0641 (inactive).

Turning to `CCn1nc(C(=O)OCC(=O)N2c3ccccc3CC2C)c2ccccc2c1=O` (stereo not given), the B-score is 4.38 (active). On to `COc1ccc(CCNc2ncnc3nc[nH]c23)cc1OC`, for which the B-score was 12.7 (active). With `NC(=O)C1CC=CCC1C(=O)OCC(Cl)=C(Cl)Cl` (stereo not given), the B-score was -0.419 (inactive).

As to `CCc1ccc(-c2nnn(Cc3nn[nH]n3)n2)cc1`, the B-score was -0.837 (inactive).

Consider `CCCc1[nH]nc2c1C(c1ccc(OC)c(Cn3nc(C)c(Br)c3C)c1)C(C#N)=C(N)O2` (stereo not given), for which the B-score is 0.961 (inactive).

Regarding `CCn1ncc(C2=NOC(C(=O)Nc3ccccc3C(=O)OC)C2)c1C` (stereo not given), the B-score was 13.2 (active). For `CCOC(=O)[C@H]1CCC[C@@H](NS(=O)(=O)c2ccc(NC(C)=O)cc2)C1`, the B-score was -0.0967 (inactive). With `COc1ccc2[nH]c(=O)c(CN(CC3CCCO3)C(=O)Nc3ccccc3)cc2c1` (stereo not given), the B-score is -0.175 (inactive). On to `Cc1noc(NS(=O)(=O)c2ccc(NC(=O)C34CCC(CC3)C4)cc2)c1C`, for which the B-score is -0.488 (inactive). As to `C/C(=C\C(=O)c1cccnc1)Nc1ccc(C)c(C)c1`, the B-score is 0.381 (inactive). Regarding `Fc1ccc(-c2nnc3sc(-c4ccc5c(c4)OCO5)nn23)cc1`, the B-score was 0.575 (inactive). With `COC(=O)c1ccc(OC(=O)c2nn(C)cc2Cl)c(OC)c1`, the B-score is -3.71 (active). On to `O=C(COc1ccc2c3c(c(=O)oc2c1)CCC3)NC1CCCCC1`, for which the B-score was -1.02 (inactive).

As to `O=C(Nc1cccc(F)c1)c1ccc(S(=O)(=O)N2CCCC2)cc1`, the B-score was -0.728 (inactive). In the case of `CCOC(=O)C1CCCN(C(=O)c2sc3nc(C)nc(N4CCOCC4)c3c2C)C1` (stereo not given), the B-score was -3.4 (active). In the case of `COc1ccc(OC)c2[nH]c(=O)c(CCNC(=O)C(C)(C)C)cc12`, the B-score is -0.197 (inactive). With `Cc1cc(C)n(-c2ccc(Cl)c(C(=O)O)n2)n1`, the B-score was -0.569 (inactive). On to `CCCc1nc(-c2ccccc2O)n(-c2ccccc2)n1`, for which the B-score is 8.71 (active). On to `CCCCc1c(O)nc2n(c1=O)CCS2`, for which the B-score was 3.41 (active).

As to `Cc1cccc(NC(=O)c2ccc3ccccc3n2)n1`, the B-score is 0.542 (inactive). As to `Cc1ccc2c(c1)NCC(C(=O)NC1CCC(C)CC1)O2` (stereo not given), the B-score was 0.396 (inactive). For the compound `CS(=O)(=O)NCc1ccc(C(=O)NCc2ccccc2)cc1`, the B-score was 0.452 (inactive).

On to `Fc1c(F)c(C(F)(F)F)c(F)c(F)c1N1CCN(c2ccc3nnc(C(F)(F)F)n3n2)CC1`, for which the B-score was 0.11 (inactive).

Take `COC(=O)C1C(=O)c2c([nH]c(C(=O)OCCSC)c2C)CC1C` (stereo not given): the B-score is 0.0229 (inactive). Take `Cc1ccc(-c2nnc(SC(C)C#N)n2N)cc1` (stereo not given): the B-score is -0.328 (inactive). On to `COc1ccc(OC)c(NC(=O)Cn2c(=O)oc3ccccc32)c1`, for which the B-score is 0.945 (inactive). As to `N#Cc1nc(Cc2ccccc2)oc1NCCc1ccccc1`, the B-score is 4.08 (active). Take `O=C(C1CCN(CC2CCCCC2)CC1)N1CCCC1`: the B-score was 0.0452 (inactive). To `COc1ccc(S(=O)(=O)N(CCCN2CCCC2=O)Cc2cc3c(C)ccc(C)c3[nH]c2=O)cc1` belongs 0.354 (inactive); to `COc1ccc(-c2cc(C(F)(F)F)n3nc(C(=O)N4CCOCC4)c(Cl)c3n2)cc1`, -1.29 (inactive); to `CCOc1ccccc1C1CC(c2ccc(Cl)cc2)Nc2nc(N)nn21` (stereo not given), 1.36 (inactive).

As for `CCCCCC(=O)Nc1ccc2oc(-c3ccncc3)nc2c1`, the B-score was -0.0351 (inactive). Turning to `COc1ccccc1N1CCN(Cc2ccc(OC)c3ccccc23)CC1`, the B-score was -0.325 (inactive). Take `CC(C)n1c(C(O)c2ccccc2)nc2ccccc21` (stereo not given): the B-score is 3.08 (active).

As for `O=C(O)c1ccc(NC(=O)c2cccs2)cc1`, the B-score was 0.0162 (inactive). For `CC1=CC(C)(C)N(C(=O)CSc2nccn2C)c2cc(C)ccc21`, the B-score is -0.925 (inactive).

In the case of `COc1ccc(C(=O)Nc2ccc3c(c2)OCO3)cc1OC`, the B-score was 1.31 (inactive).

In the case of `Oc1ccc(-c2csc(Nc3cccnc3)n2)cc1`, the B-score was 6.13 (active). Consider `CC1(C)CN=C(N2CCN(c3ncnc4sc5c(c34)CCCC5)CC2)S1`, for which the B-score is -0.977 (inactive).

Consider `COc1ccc(/C(O)=C2/C(=O)C(=O)N(CCCN(C)C)C2c2ccccc2)cc1OC` (stereo not given), for which the B-score is -0.187 (inactive).

For the compound `CCOC(=O)N1CCC(NC(=O)CCc2cn(C)c3ccccc23)CC1`, the B-score is 2.11 (inactive). As for `COc1ccc(OC)c(C(c2nnnn2C(C)(C)C)N2CCc3ccccc3C2)c1` (stereo not given), the B-score is -4.02 (active). For the compound `COc1ccc(-c2nc(CS(=O)CC(=O)N3CCc4ccccc4C3)c(C)o2)cc1` (stereo not given), the B-score is -0.182 (inactive). In the case of `CCOc1ccc2[nH]c(=O)c(CN(Cc3nnnn3CCc3ccccc3)CC3CCCO3)cc2c1` (stereo not given), the B-score was 1.9 (inactive).

On to `CCOC(=O)C1CCN(C(=O)Nc2ccc(Cl)cc2)CC1`, for which the B-score was -0.339 (inactive). For `CCCCCn1c(SCCC(C)C)nc2c1c(=O)[nH]c(=O)n2C`, the B-score is 0.151 (inactive).
